An excerpt weighted towards active compounds, which were near 3.7% of everything screened.
DRD3 agonist = D3 dopamine receptor (human) agonism | P35462 | D3R DiscoveRx beta-arrestin cells, luminescence, 90 min | max activation, % | 0.58% of 410,000 active; in the data active = max activation above about 30%
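Cells at 1500/well, incubated overnight, then treated with pinned compounds (dopamine as control) for 90 min at 37 degrees C. DiscoveRx reagent added for 30 - 60 minutes at room temperature; luminescence read.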
B2AR arrestin = beta2AR (human) beta-arrestin recruitment activity; AID 492947; 0.02% of 330,000 active; Potency, µM (doses to about 46.1 µM), usual class: activators; beta-arrestin recruitment to beta2AR, cell-based reporter; note: nearly all actives have a fitted effect of over 65% in size
Target sequence (P07550 whole entry, looked up): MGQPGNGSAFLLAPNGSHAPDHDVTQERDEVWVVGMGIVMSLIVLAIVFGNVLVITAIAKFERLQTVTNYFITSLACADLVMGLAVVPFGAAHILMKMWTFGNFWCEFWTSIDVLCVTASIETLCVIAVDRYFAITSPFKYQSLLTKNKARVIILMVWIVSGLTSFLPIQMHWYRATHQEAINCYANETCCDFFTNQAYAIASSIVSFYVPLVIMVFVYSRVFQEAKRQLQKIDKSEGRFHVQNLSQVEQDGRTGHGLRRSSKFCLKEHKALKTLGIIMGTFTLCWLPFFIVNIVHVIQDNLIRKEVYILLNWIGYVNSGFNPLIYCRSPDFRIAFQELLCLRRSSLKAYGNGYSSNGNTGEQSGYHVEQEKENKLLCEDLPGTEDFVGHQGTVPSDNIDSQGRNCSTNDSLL
BRCA1 expr up = activators of BRCA1 expression. Potency, µM (highest dose often 46.1 µM), hits mostly activators. MCF7-BRCA1-FFLuc reporter, luminescence, 48 h; response scale: scaled: vehicle 0%, 10 µM genistein 100%. 1.1% of 380,000 active; note: nearly all actives have a fitted effect of over 80% in size
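Activators of BRCA1 expression were detected as increased firefly luciferase luminescence in engineered MCF7 cells after 48 h compound incubation. Signals were scaled to genistein 10 microM as full activation.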
DRD3 antagonist = D3 dopamine receptor (human) antagonism; P35462; D3R cells, DiscoveRx beta-arrestin luminescence, antagonist mode; active compounds read low; max response, negative = inhibition, %; 2.5% of 360,000 active; AID 652054; in the data active = max response below about -50%; inconclusive = no clear call, values can overlap the other calls
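Cells expressing the human receptor were seeded at 1500 cells/well, incubated overnight at 37 degrees C in 5% CO2, then exposed to library compounds with dopamine controls for 90 minutes at 37 degrees C before luminescent detection.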
RGS4 inhibitor = blocks human RGS4-accelerated GTP hydrolysis; Transcreener GDP fluorescence polarization, RGS4-accelerated GTP hydrolysis; 0.039% of 390,000 active; P49798; Potency, µM (titrated, usually from 114 µM), most hits filed as inhibitors; note: nearly all actives have a fitted effect of over 75% in size
Target sequence (P49798 whole entry, looked up): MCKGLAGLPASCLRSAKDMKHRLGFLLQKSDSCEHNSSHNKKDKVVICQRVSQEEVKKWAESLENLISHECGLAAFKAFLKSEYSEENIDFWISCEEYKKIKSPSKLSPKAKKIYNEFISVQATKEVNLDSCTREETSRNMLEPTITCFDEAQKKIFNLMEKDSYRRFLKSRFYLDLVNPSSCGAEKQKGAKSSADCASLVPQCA
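MLSMR compounds (23 nl, pin-transferred) preincubated 10 min at room temperature with a 500nM (2x) first reagent, then RGS4 at 900nM (2x) plus Transcreener GDP mix added; fluorescence polarization (620/688 nm) read before and after 90 min at 30 °C.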
PTHR1 ag = activates the human parathyroid hormone receptor PTHR1. Potency, µM (series often up to 115 µM), hits mostly activators. 0.075% of 410,000 active. HEK293 GP2 PTHR1 cells, GloSensor cAMP luminescence, 1 h; note: nearly all actives have a fitted effect of over 55% in size
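HEK-293-derived GP2 cells expressing PTHR1 and a GloSensor cAMP reporter, 3,000/well, plated overnight, given luciferin plus IBMX (each 0.5 mM as added) for 1 h at 37 °C, then compound for 1 h at 37 °C. Luminescence was read after 15 min at room temperature.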
Numbers stand for hits; – = inactive; ? = inconclusive; · = not tested or not shown; [ ] = another dose, or the depositor's remark. Unless noted, calls come from the whole dose curve; as a rule, active = well fitted curve in the direction sought with a large enough effect; inconclusive = small, poorly fitted or top-dose-only effect, or another doubt; inactive = no such curve, though single readings can be large; an effect the other way counts as inactive or inconclusive.

SMILES	DRD3 agonist	B2AR arrestin	BRCA1 expr up	DRD3 antagonist	RGS4 inhibitor	PTHR1 ag
CCOC(=O)CSc1nc(=O)n2ccccc2n1	–	–	–	–	–	–
O=C(CCCc1ccccc1)Nc1ccnn1C1CCN(Cc2ccccc2)CC1	–	–	–	–	–	–
COc1ccc(-n2nnnc2C(c2ccccc2OC(F)(F)F)N2CCN(C/C=C/c3ccccc3)CC2)cc1 (stereo not given)	–	·	–	-96	·	–
COc1ccc(C2=NN(C(=O)COc3ncnc4ccccc34)C(c3ccco3)C2)cc1 (stereo not given)	–	–	–	–	–	–
COc1ccc(CN2C(=O)C(CC(C)C)Nc3ncnc(N4CCN(c5ccccn5)CC4)c32)cc1 (stereo not given)	–	–	–	–	–	–
NC(=O)C1(N2CCCCC2)CCN(Cc2ccc(F)cc2)CC1	–	–	–	-88.4	–	–
COc1ccccc1N1C(=NC(=O)CCC2CCCC2)SC2CS(=O)(=O)CC21 (stereo not given)	–	–	–	–	–	–
C[C@H]1O[C@@H](O[C@H]2CC[C@@]3(C)[C@H](CC[C@@H]4[C@@H]3C[C@@H](O)[C@]3(C)[C@@H](C5=CC(=O)OC5)CC[C@]43O)C2)C[C@H](O)[C@@H]1O[C@H]1C[C@H](O)[C@H](O[C@H]2C[C@H](O)[C@H](O[C@@H]3O[C@H](CO)[C@@H](O)[C@H](O)[C@H]3O)[C@@H](C)O2)[C@@H](C)O1	–	·	·	·	·	·
CC(C)(C)c1nn(-c2ccccc2)c2nc(Cl)c(C=O)cc12	–	–	–	–	–	–
C=CCn1c(SCC(=O)Nc2ccc3c(c2)OCO3)nnc1-c1cc(Br)ccc1O	–	·	–	-51.1	–	–
CCOC(=O)Cc1csc(NC(=O)c2cnc3sc(C)cn3c2=O)n1	–	–	11.2µM	–	–	–
O=C(CN1CCN(S(=O)(=O)c2ccc(F)cc2)CC1)Nc1ccnn1C1CCCC1	–	–	–	–	–	–
COc1ccc(Cl)cc1N(CC(=O)N1CCN(Cc2ccccc2)CC1)S(C)(=O)=O	–	–	–	-56.6	–	–
CCOc1ccccc1CN1CCN(Cc2c[nH]c3ccccc23)CC1CCO (stereo not given)	–	–	–	–	–	–
COC(=O)c1ccc(Cn2cnc3cnccc32)cc1	–	–	–	–	–	–
O=C(Nc1ccc(SC(F)F)cc1)c1ccccc1F	–	–	?	–	–	–
COc1ccc(F)cc1S(=O)(=O)NCCc1sc2nc(-c3ccc(F)cc3)nn2c1C	–	·	·	·	–	–
Cc1ccc(Sc2ccc(/C=N/O)cc2[N+](=O)[O-])cc1	–	·	–	-69.3	–	?
COc1ccc(Cc2nnc(SCC(=O)Nc3ccc(N4CCOCC4)cc3)n2C)cc1	–	–	–	–	–	–
c1ccc(Cc2nnc(N3CCCCC3)c3ccccc23)cc1	–	–	–	–	?	–
O=C(O)c1ccc(-c2ccc(Cl)cc2Cl)o1	–	–	–	–	–	–
Nc1ncnc(Sc2ncccn2)c1[N+](=O)[O-]	–	–	–	-84	–	–
CC(=O)c1cc(C#N)c(Oc2ccc(Cl)cc2Cl)nc1C	–	·	–	-55.5	–	–
CCOc1ccc(-c2cn(-c3ccc(OC)cc3)c(SC)n2)cc1	–	–	11µM	–	–	–
CC(C)(C)NC(=O)C(=O)N/N=C/c1ccc(Br)cc1	–	–	–	–	–	–
SMILES	DRD3 agonist	B2AR arrestin	BRCA1 expr up	DRD3 antagonist	RGS4 inhibitor	PTHR1 ag
O=C(O)c1cccc(S(=O)(=O)Nc2ccc3oc(=O)sc3c2)c1	–	–	–	-87	?	–
O=C1Nc2ccc([N+](=O)[O-])cc2OC1CCN1CCN(c2ccccc2)CC1 (stereo not given)	–	–	–	-50.8	–	–
CC1(C(=O)Nc2cccc3ncccc23)CCN1C(=O)Cc1ccc(-c2ccccc2)cc1 (stereo not given)	–	·	–	–	·	–
CC1(C(=O)NCc2ccc(F)c(F)c2)Cc2c(-c3cccc(C(F)(F)F)c3)ccnc2O1 (stereo not given)	–	·	–	–	·	–
COc1ccc(OC)c(CN2CCCC(C(=O)c3ccccc3SC)C2)c1 (stereo not given)	–	–	–	?	–	–
COc1ccc(Cc2nnc(SCC(=O)c3ccc4c(c3)OCO4)o2)cc1	–	–	–	–	–	–
O=C(NC1=C(Nc2ccc(Cl)cc2)C(=O)c2ccccc2C1=O)c1ccccc1	–	–	–	–	–	–
CC(C)CN1CCN(Cc2ccc(Oc3ncccn3)cc2)CC1CCO (stereo not given)	–	–	–	–	–	–
Cc1c(N(C)S(=O)(=O)c2cccc(C(=O)NCc3cccnc3)c2)c(=O)n(-c2ccccc2)n1C	–	·	–	–	·	–
CCCCn1c(-c2ccccc2C)nc2cc3[nH]c(=O)c(C(C)C)nc3cc21	–	–	–	-63.8	–	–
COc1cc(C(=O)NC2=NCCS2)cc(OC)c1OC	–	–	–	–	–	–
OCCC1CN(Cc2ccccc2O)CCN1CCCc1ccccc1 (stereo not given)	–	–	–	-75	–	–
Cc1onc(-c2ccccc2)c1C(=O)Nc1ccc(S(=O)(=O)N2CCOCC2)cc1	–	–	–	–	–	–
Cc1ccc(S(=O)(=O)N/N=C/c2ccc3nccnc3c2)cc1	52	–	–	?	–[11.4 µM]	–
CC(C)c1cccc(C(C)C)c1OCCCCN1CCCC1	–	–	–	-58	–	–
CCOc1ccc(N=C(C)Nc2ccc(OCC)cc2)cc1	–	·	·	·	·	·
COc1ccc(CNc2nc3nc(C)cc(C)n3n2)cc1OC	–	–	–	-56.0	–	–
O=C(NC1=NCCS1)c1cccc(OC(F)F)c1	–	–	2.8µM	–	–	–
CCn1cc(C(=O)NCc2ccc3c(c2)OCO3)c(=O)c2cc(F)c(N3CCN(C(=O)c4ccco4)CC3)cc21	–	–	–	–	–[11.4 µM]	–
O=C(NC(c1ccc(F)cc1)c1ccc2ccccc2n1)C1CCN(Cc2cccc(C(F)(F)F)c2)CC1 (stereo not given)	–	·	–	-81	·	–
OC(COc1ccc(Cl)cc1)CN1CCN(c2ccccn2)CC1 (stereo not given)	–	·	–	–	–	–
CC1(C)CC(C(CCN(Cc2ccccc2)C(=O)c2ccco2)c2ccc(F)cc2)CCO1 (stereo not given)	47.8	–	–	–	–	–
CCOC(=O)N/N=C\C=C\c1ccc2c(c1)OCO2	–	–	4.47µM	–	–	–
Cc1cc(C)cc(C(=O)NCC(=O)OCC(=O)NC2CCCc3ccccc32)c1 (stereo not given)	–	–	–	–	–	–
COc1ccccc1N(C)S(=O)(=O)c1ccc(C(=O)N(C)Cc2ccc(Cl)s2)cc1	–	–	–	–	–	–
SMILES	DRD3 agonist	B2AR arrestin	BRCA1 expr up	DRD3 antagonist	RGS4 inhibitor	PTHR1 ag
CCc1cc(C(=O)NNC(=O)CCN2CCN(c3ccccc3)CC2)sc1C	–	–	–	-63.0	–	–
COc1cc(NC(=O)C/C(C)=N/NC(=O)c2cccc(O)c2)c(OC)cc1Cl	–	–	–	-50.7	–	–
CCCn1nnc(NC(=O)c2ccc(Cl)cc2Cl)n1	–	–	2.51µM	–	–	–
FC(F)(F)c1cnc(Sc2nnc(-c3cccs3)n2CC2CCCO2)c(Cl)c1 (stereo not given)	31	–	–	–	–	–
CCN1C(=O)c2cccc3c(S(=O)(=O)N(C(C)=O)c4ccc(OC(C)=O)cc4)ccc1c23	–	–	–	–	–	–
CC(=O)Nc1ccc(S(=O)(=O)N2CCC(c3nc4ccc(C)cc4[nH]3)CC2)cc1	–	–	–	-92.3	–	–
O=C(CSc1nnc(Cc2ccccc2)o1)N1CCCc2ccccc21	–	–	–	–	–	–
Fc1ccccc1N1CCN(Cc2cnc(Cl)s2)CC1	50	–	–	–	–	–
CC(C)CNS(=O)(=O)c1cc(C(=O)N2CC(C)OC(C)C2)c(Cl)cc1Cl (stereo not given)	–	–	–	-55	–	–

Screening results: PubChem, National Center for Advancing Translational Sciences (NCATS)
